Experimental data: the supplement of paper PMC6897291

Legend:
[1] = tested on: U-2932; experiment: growth inhibition by drug alone (1 - RLU/untreated control) (fraction); higher = stronger inhibition; settings: 177Lu-lilotomab satetraxetan 0 ug/ml
Method in brief: (§1)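 A radiolabelled anti-CD37 antibody conjugate (~600 MBq/mg) was applied for 18 h at 0.5 µg/ml to RIVA and 1 µg/ml to U-2932 cells, with untreated cells run alongside. All cells were washed and seeded at 3,000 cells/well onto library-printed plates at 10/100 nM (RIVA) or 10/1,000 nM (U-2932). Growth inhibition was based on RealTime-Glo luminescence compared with untreated no-drug wells. Daily reads began on day 3 after 1 h at 37°C, with each value being 1 − RLU/mean of the 48 such wells on that plate.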

[2] = tested on: RIVA; experiment: growth inhibition by drug plus 177Lu-lilotomab satetraxetan (1 - RLU/untreated control) (fraction); higher = stronger inhibition; settings: 177Lu-lilotomab satetraxetan 0.5 ug/ml
Method in brief: as §1

[3] = tested on: RIVA; experiment: growth inhibition by drug alone (1 - RLU/untreated control) (fraction); higher = stronger inhibition; settings: 177Lu-lilotomab satetraxetan 0 ug/ml
Method in brief: as §1

Row | Structure (SMILES) | growth inhibition by drug alone ([1]; 10 nM, time (day): 3) | growth inhibition by drug alone ([1]; 10 nM, time (day): 4) | growth inhibition by drug alone ([1]; 10 nM, time (day): 5) | growth inhibition by drug alone ([1]; 10 nM, time (day): 6) | growth inhibition by drug alone ([1]; 1000 nM, time (day): 3) | growth inhibition by drug alone ([1]; 1000 nM, time (day): 4) | growth inhibition by drug alone ([1]; 1000 nM, time (day): 5) | growth inhibition by drug alone ([1]; 1000 nM, time (day): 6) | growth inhibition by drug plus 177Lu-lilotomab satetraxetan ([2]; 10 nM, time (day): 3) | growth inhibition by drug plus 177Lu-lilotomab satetraxetan ([2]; 10 nM, time (day): 4) | growth inhibition by drug plus 177Lu-lilotomab satetraxetan ([2]; 10 nM, time (day): 5) | growth inhibition by drug plus 177Lu-lilotomab satetraxetan ([2]; 10 nM, time (day): 6) | growth inhibition by drug plus 177Lu-lilotomab satetraxetan ([2]; 100 nM, time (day): 3) | growth inhibition by drug plus 177Lu-lilotomab satetraxetan ([2]; 100 nM, time (day): 4) | growth inhibition by drug plus 177Lu-lilotomab satetraxetan ([2]; 100 nM, time (day): 5) | growth inhibition by drug plus 177Lu-lilotomab satetraxetan ([2]; 100 nM, time (day): 6) | growth inhibition by drug alone ([3]; 10 nM, time (day): 3) | growth inhibition by drug alone ([3]; 10 nM, time (day): 4) | growth inhibition by drug alone ([3]; 10 nM, time (day): 5) | growth inhibition by drug alone ([3]; 10 nM, time (day): 6) | growth inhibition by drug alone ([3]; 100 nM, time (day): 3) | growth inhibition by drug alone ([3]; 100 nM, time (day): 4) | growth inhibition by drug alone ([3]; 100 nM, time (day): 5) | growth inhibition by drug alone ([3]; 100 nM, time (day): 6)
1 | O=C(Oc1ccc([N+](=O)[O-])cc1)N1CCC(C(O)(c2ccc3c(c2)OCO3)c2ccc3c(c2)OCO3)CC1 | 0.0143 | 0.0129 | -0.0257 | -0.105 | -0.0233 | 0.0131 | -0.0194 | -0.0568 | 0.375 | 0.498 | 0.518 | 0.517 | 0.429 | 0.517 | 0.523 | 0.501 | – | – | – | – | – | – | – | –
2 | CC(=O)Nc1ccc(OC[C@](C)(O)C(=O)Nc2ccc([N+](=O)[O-])c(C(F)(F)F)c2)cc1 [Andarine (GTX-007)] | 0.0764 | 0.0433 | -0.0579 | -0.0688 | 0.0614 | 0.0399 | -0.0394 | 0.0038 | – | – | – | – | – | – | – | – | 0.017 | -0.0064 | -0.271 | -0.322 | -0.229 | -0.219 | -0.21 | -0.215
3 | N[C@@H](Cc1ccc(N(CCCl)CCCl)cc1)C(=O)O [Melphalan] | – | – | – | – | – | – | – | – | – | – | – | – | – | – | – | – | -0.0205 | 0.000425 | -0.0866 | -0.459 | -0.259 | -0.175 | -0.164 | -0.265
4 | Cc1ccccc1-n1c(Cn2cnc3c(N)ncnc32)nc2cccc(C)c2c1=O | – | – | – | – | – | – | – | – | 0.471 | 0.529 | 0.546 | 0.556 | 0.375 | 0.45 | 0.472 | 0.479 | – | – | – | – | – | – | – | –
